# From PubChem BioAssay (NCI)
# Compounds without any hit were thinned out: in the full panel of roughly 83,000, 20% have a hit.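 48-hour exposure, single concentration, 96-well plates; percent growth endpoint where 0 means no net growth. Active: below 10.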 Unmarked numbers belong to inactive results. Activity calls are given as the source filed them.
# Legend:
# Assay in all cases: NCI-60 one-dose screen, 48 h (100 = growth as untreated, 0 = no growth, -100 = all killed)
# Settings in all cases: 10 µM unless noted
# SK-MEL-2 melanoma = system: SK-MEL-2 melanoma
# EKVX NSCLC = system: EKVX NSCLC
# SN12C renal = system: SN12C renal
# UO-31 renal = system: UO-31 renal
# TK-10 renal = system: TK-10 renal
# ACHN renal = system: ACHN renal
# A498 renal = system: A498 renal
# CCRF-CEM leukemia = system: CCRF-CEM leukemia
# MOLT-4 leukemia = system: MOLT-4 leukemia
# SR leukemia = system: SR leukemia
# RPMI-8226 leukemia = system: RPMI-8226 leukemia
# OVCAR-8 ovarian = system: OVCAR-8 ovarian
# OVCAR-5 ovarian = system: OVCAR-5 ovarian
# OVCAR-4 ovarian = system: OVCAR-4 ovarian
# SK-OV-3 ovarian = system: SK-OV-3 ovarian
# IGROV1 ovarian = system: IGROV1 ovarian
# OVCAR-3 ovarian = system: OVCAR-3 ovarian
# HS 578T breast = system: HS 578T breast
# NCI/ADR-RES ovarian = system: NCI/ADR-RES ovarian
# T-47D breast = system: T-47D breast
SMILES,growth (SK-MEL-2 melanoma),growth (EKVX NSCLC),growth (SN12C renal),growth (UO-31 renal),growth (TK-10 renal),growth (ACHN renal),growth (A498 renal),growth (CCRF-CEM leukemia),growth (MOLT-4 leukemia),growth (SR leukemia),growth (RPMI-8226 leukemia),growth (OVCAR-8 ovarian),growth (OVCAR-5 ovarian) [%],growth (OVCAR-4 ovarian),growth (SK-OV-3 ovarian),growth (IGROV1 ovarian),growth (OVCAR-3 ovarian),growth (HS 578T breast),growth (NCI/ADR-RES ovarian),growth (T-47D breast)
O=C1NCc2ccc3c(-c4cccc(Cl)c4)c[nH]c3c21,38.6%,28.7%,36.8%,44.8%,46.2%,48.4%,24.7%,17.4%,18.1%,20.4%,25.8%,25.4%,39.7,53.6%,10.9%,32.2%,-5.67% (active),31.3%,6.99% (active),39%
O=C1c2ccccc2C(=O)c2c1oc1c2c(=O)[nH]c2ccccc21,76.9%,27.4%,70.4%,60.4%,97.5%,65.7%,104%,20.7%,5.55% (active),43.8%,62.7%,35.6%,102,-5.49% (active),104%,55.1%,-14.8% (active),88.3%,40.8%,22.5%
O=[N+]([O-])c1ccc(Oc2ccc(-c3ccccc3)cc2)cc1,103%,85.1%,96.6%,79.5%,88.5%,101%,84.5%,78.3%,70.4%,77.8%,75.2%,92.1%,99.2,69.6%,92.6%,85.3%,99.3%,93.2%,91.8%,60.6%
COC(=O)/C=C/c1cc(OC)c2c(c1)[C@@H](C(=O)OC)[C@H](c1ccc(OC)c(OC)c1)O2,31.4%,38.5%,45.5%,45.9%,64.1%,44.4%,22.1%,18.7%,22.9%,26%,12.6%,30.8%,77,42.6%,66.8%,43.2%,-15.8% (active),37.5%,16.6%,33.1%
COc1ccccc1Nc1nnc(-c2ccc(Cl)cc2)o1,34.4%,50.8%,59.6%,69.5%,68.9%,72.2%,45.3%,38%,19.5%,19.7%,29.2%,60.1%,86.5,68.3%,47.7%,52.8%,8.06% (active),64.5%,20.8%,32.4%
CCOC(=O)c1c(C)nc2c(c1N)CC(=O)N2CCc1ccccc1,39.2%,55.9%,24.3%,36.6%,-3.79% (active),34.2%,11.9%,9.62% (active),18.6%,3.16% (active),-6.34% (active),24.3%,53.3,62.8%,45.6%,28.7%,35.4%,41.1%,30.1%,53.9%
O=C1c2ccccc2C(=O)c2c1oc1c2c(=O)[nH]c2ccc(Cl)cc21,31.8%,15.2%,-26.3% (active),-54.9% (active),-42.1% (active),-14.2% (active),80.4%,29%,18.4%,33.7%,4.83% (active),-27.5% (active),52.7,-42% (active),1.64% (active),-3.63% (active),-68.4% (active),-7.55% (active),–,-58.1% (active)
C[C@@H]1C(=O)[C@@H]2C[C@@H](O)[C@@H](O)C[C@]2(C)[C@H]2CC[C@@]3(C)C(=C12)CC[C@@H]3[C@@](C)(O)[C@H](O)CCC(C)(C)O,108%,113%,104%,89%,95.9%,117%,67.2%,89.5%,87.3%,97.4%,105%,94.7%,112,114%,103%,113%,102%,99.3%,–,95.5%
COc1ccc(-n2nc(C(=O)NCC(=O)O)nc2-c2ccccc2)cc1,99.8%,108%,105%,87.5%,94.1%,108%,113%,102%,100%,102%,112%,111%,100,111%,111%,105%,116%,115%,–,104%
Cc1nccc2c3ccc(OCc4cn(-c5ccc(Cl)cc5)nn4)cc3n(CC(C)C)c12,20.7%,40.8%,37.7%,12.4%,13.7%,34.8%,22.6%,18%,-11.1% (active),-14.8% (active),-35.1% (active),25.2%,44.2,30.5%,24.2%,44.4%,35.3%,38.8%,14.1%,14%
O=C1Nc2ccc(Cl)cc2/C1=N/c1nc(-c2ccc(Cl)cc2)cs1,-2.56% (active),25.6%,17.3%,24.6%,-15.5% (active),11.9%,-2.57% (active),8.26% (active),2.22% (active),3.05% (active),-2.3% (active),3.67% (active),26.2,34.9%,1.76% (active),16.6%,-13.6% (active),13.7%,–,-3.94% (active)
N#Cc1ccc(C2C3=C(CCCC3=O)OC3=C2C(=O)c2ccccc2C3=O)cc1 (stereo unspecified),43.7%,63.1%,12.6%,85.8%,99.7%,66.7%,109%,15.8%,-6.58% (active),60.9%,54.7%,1.88% (active),126,-2.83% (active),97.7%,40%,-1.75% (active),90.8%,6.19% (active),3.02% (active)
CC(C)NS(=O)(=O)c1cccc(-c2ccc3c(=O)n(CCCN)c4c(c3c2)C(=O)c2ccccc2-4)c1,111%,100%,113%,93.2%,96.8%,101%,103%,88.2%,95.6%,77.6%,102%,97.6%,109,85.2%,107%,102%,99%,105%,–,103%
CCc1c(C(=O)N[C@@H](C(=O)OCc2ccccc2)C(C)O)[nH]c2ccc(Cl)cc12 (stereo partly specified),106%,73.8%,66.6%,11.7%,33.6%,8.62% (active),67.7%,79.6%,91.5%,35.1%,82.7%,59.2%,69.1,-46.9% (active),59.3%,46.3%,29.4%,40.6%,68.2%,47.5%
S=C(Nc1ccc(Cl)cc1)c1ccccn1,92.1%,87.9%,99.3%,71.5%,110%,99%,69.2%,99.4%,101%,102%,96.8%,92.7%,102,96.9%,94.3%,93.3%,109%,95.9%,–,79.2%
COc1ccc(C2N(c3cc(OC)c(OC)c(OC)c3)C(=O)C2(F)F)cc1F (stereo unspecified),84.6%,77.7%,54.9%,53.5%,106%,60.8%,97.8%,13%,18.7%,18.7%,20.8%,44.1%,78.7,58.3%,75.5%,44.2%,17.6%,21.9%,–,65.7%
c1ccc(-c2cn3ccnc3c(-c3ccc4c(c3)ncn4C3CCCCC3)n2)cc1,106%,97.5%,95.2%,79.1%,106%,104%,106%,88.3%,60.3%,55.4%,81.7%,101%,103,101%,104%,106%,101%,101%,–,74.5%
Cc1cnc(SCc2ccc(Cl)cc2)[nH]c1=S,88.5%,103%,103%,93.9%,95.1%,104%,90.7%,106%,106%,89.7%,101%,101%,97.5,92.3%,108%,103%,94.1%,112%,103%,88%
Cc1nc2sc(C(=O)Nc3cccc(Cl)c3C)c(N)c2cc1C(C)O (stereo unspecified),24.2%,54.5%,33.5%,48.7%,46.3%,35.7%,8.96% (active),14.2%,13%,12%,17.8%,21.9%,55.8,54.2%,22.8%,31.6%,-5.67% (active),31.8%,–,44.4%
COc1cc(/C=N/Nc2nc(-c3ccc(F)cc3)c(C#N)c(N3CCOCC3)n2)ccc1O,114%,90.5%,89.4%,81.7%,98.9%,91.3%,87.8%,84.1%,73.4%,74.9%,87.1%,89.8%,107,89.8%,102%,96.7%,103%,102%,–,93.6%
CC(=O)c1c(OCC#N)ccc2c(C)cc(=O)oc12,95.6%,105%,102%,114%,118%,99.8%,101%,105%,101%,87.1%,80%,124%,114,107%,110%,116%,120%,106%,118%,97.9%
C=C1C(=O)O[C@H]2[C@H]1CC/C(COC(=O)CCCCCCCCC(=O)OC/C1=C/CC[C@@]3(C)O[C@H]3[C@H]3OC(=O)C(=C)[C@@H]3CC1)=C\CC[C@@]1(C)O[C@@H]21,22%,8.84% (active),-1.39% (active),-75.2% (active),0.838% (active),-23.2% (active),96.8%,2.5% (active),3.83% (active),-2.09% (active),-6.37% (active),10.2%,28.9,29%,86.9%,-19.2% (active),2.11% (active),10.3%,2.99% (active),-27.3% (active)
CCC[S@](=O)c1ccc2nc(NC(=O)OC)[nH]c2c1,99.2%,95.3%,100%,96.8%,91.7%,103%,95.1%,96.2%,79.6%,75.3%,96.4%,84.9%,101,104%,74.5%,97.1%,104%,102%,–,87.7%
Cc1cccc(C)c1Nc1nnc(-c2ccc(F)cc2)o1,105%,104%,105%,88.8%,105%,100%,103%,100%,110%,119%,109%,109%,93.9,103%,102%,97.9%,93.6%,108%,–,110%
COc1cc(C(=O)Nc2cc(O)c(C/C=C(\C)CCC=C(C)C)c(O)c2)cc2c1O[C@]1(C)CC[C@@H](O)C(C)(C)[C@H]1C2,5.69% (active),31.7%,26.5%,-31.9% (active),40.9%,18.5%,-25.7% (active),7.08% (active),-2.24% (active),1.41% (active),-23.6% (active),29.9%,48.5,32.8%,17.9%,33.7%,5.54% (active),-1.79% (active),–,9.68% (active)
c1ccc(-c2n(Cc3ccc4ccccc4n3)cc[n+]2Cc2ccc3ccccc3n2)cc1,-5.81% (active),70.2%,22.1%,76.5%,58.7%,96.8%,56.1%,28.4%,37.9%,25.1%,0.454% (active),33.6%,70.5,32.9%,48.9%,33.9%,28.8%,60.4%,–,9.75% (active)
Cc1cccc(C)c1NCc1nnc(-c2ccco2)o1,100%,81.5%,94.8%,65.1%,123%,101%,96.5%,91.4%,88.8%,85.7%,77.9%,98.2%,99.8,101%,87%,85.3%,94.8%,91.5%,97.3%,80.6%
COc1ccccc1N1CCN(CCCOc2ccc(C(=O)/C=C3/C(=O)Nc4ccccc43)cc2)CC1,72.2%,53.5%,69.7%,44.5%,87.1%,74.2%,88.6%,15.6%,18.6%,19.8%,34.9%,65.9%,32.4,45.2%,79.7%,67.7%,66.1%,26.7%,73%,33.3%
